Records with an inconclusive call do not appear. A call without a number means that no potency is given here. Activity calls are given as the source filed them. Calls come from the whole dose curve.

Sequence of Muscarinic acetylcholine receptor M1 (Homo sapiens) (P11229 whole entry, looked up): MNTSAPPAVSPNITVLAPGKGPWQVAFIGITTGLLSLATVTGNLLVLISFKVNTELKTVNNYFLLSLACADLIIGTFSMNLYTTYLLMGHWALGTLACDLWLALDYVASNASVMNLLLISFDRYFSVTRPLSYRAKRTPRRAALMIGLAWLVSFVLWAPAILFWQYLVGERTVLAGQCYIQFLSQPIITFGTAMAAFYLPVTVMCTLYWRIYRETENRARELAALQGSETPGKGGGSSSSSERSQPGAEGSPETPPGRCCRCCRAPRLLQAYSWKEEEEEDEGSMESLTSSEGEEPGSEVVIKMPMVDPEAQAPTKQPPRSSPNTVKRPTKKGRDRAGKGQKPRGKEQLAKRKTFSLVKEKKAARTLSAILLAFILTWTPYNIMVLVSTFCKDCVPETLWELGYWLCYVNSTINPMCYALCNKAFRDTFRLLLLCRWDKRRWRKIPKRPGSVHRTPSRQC

For the assay, the target named is Muscarinic acetylcholine receptor M1 (Homo sapiens) (UniProt P11229). The assay can be described thus: Cholinergic receptor muscarinic 1 (CHRM1) small molecule antagonists, cell-based qHTS assay (AID 1963588). Note: nearly all actives have a fitted effect of over 40% in size. The note with it: CHRM1-CHO antagonist mode, calcium flux fluorescence; series mostly up to 61.5 µM. From the text:
National Center for Advancing Translational Sciences [NCATS]
Division of Preclinical Innovation [DPI]
U.S. Environmental Protection Agency [EPA]
National Institutes of Environmental Health Sciences [NIEHS]
National Toxicology Program [NTP]
U.S. Food and Drug Administration [FDA]
The CHRM1 is a muscarinic receptor. This receptor plays a crucial role in learning and memory processes and has long been identified as a promising therapeutic target for the improvement of cognitive decline in Alzheimer's disease (AD). The CHRM1-CHO cell line stably expressing human muscarinic acetylcholine receptor M1 (CHRM1) can be used for screening agonists and antagonists of interactions between CHRM1 and its ligands. The CHRM1-CHO Calcium Flux Assay is a homogeneous fluorescence-based assay for detecting the intracellular calcium level using FDSS kinetic plate reader system.
Tox21 Assay Protocol Summary:
CHRM1-CHO cells were dispensed at 1000 cells/3uL/well in 1536-well black-clear bottom plates using a Multidrop Dispenser. After the assay plates were incubated at a 37 C/5% CO2 incubator for 18 h, 3 uL of Dye Loading Buffer was transferred to the assay plate by a Flying Reagent Dispenser. The assay plates were incubated at 37 C for 1h. For antagonist mode, 23 nL of compounds dissolved in DMSO, positive controls or DMSO only was transferred to the assay plate by a pin tool. After 5 min incubation at room temperature, 1.5 uL of acetylcholine at 50nM was added to each well. The fluorescence intensity in the plates was measured using FDSS 7000EX kinetic plate reader for 3 min at 1 sec intervals. Each test compound was measured at 15 concentrations in three independent runs.
Take `CC(C)C(=O)OCc1cccc(OC(=O)[C@@H]2N3C(=O)[C@@H](NC(=O)Cc4ccccc4)[C@H]3SC2(C)C)c1`: the Potency entry is “inactive”. The same measure, in the same setting: the value for `O=c1[nH]cccc1O` was “inactive”; that for `CC(C)(C)C1(CCc2ccc(Cl)cc2)CO1` (stereo not given) was “inactive”; that for `CC(Oc1cc(Cl)ccc1Cl)C(=O)O` (stereo not given) was “inactive”.

`CCCCCCCCN1CCCC1=O`: the Potency result is “inactive”. With `CCCCCN(CCCOC)C(=O)C(CCC(=O)O)NC(=O)c1ccc(Cl)c(Cl)c1` (stereo not given), the Potency result was “inactive”. Still for that read-out and setting: the value for `Cc1cc(=O)[nH]c(=O)[nH]1` was “inactive”; that for `C=CCCCC` was “inactive”; that for `CCCCCCCC(=O)Oc1c(Br)cc(C#N)cc1Br` was “inactive”. Take `O=P(O)(O)Oc1ccccc1`: the Potency result is “inactive”.

As to `Cc1c(C(C)C)c(=O)n(-c2ccccc2)n1C`, the Potency entry was “inactive”. The same measure, in the same setting: the value for `Cc1cccc(C(=O)O)c1[N+](=O)[O-]` was “inactive”.

For the molecule `COCC(=O)Nc1c(I)c(C(=O)NCC(O)CO)c(I)c(C(=O)N(C)CC(O)CO)c1I` (stereo not given), the Potency result was “inactive”. Take `COCCOC(=O)C1=C(C)NC(C)=C(C(=O)OC/C=C/c2ccccc2)C1c1cccc([N+](=O)[O-])c1` (stereo not given): the Potency result was “inactive”. The same measure, in the same setting: the value for `NC(=O)COCCN1CCN(C(c2ccccc2)c2ccc(Cl)cc2)CC1` (stereo not given) was “inactive”; that for `C=C(C)CCCC(C)CCO` (stereo not given) was “inactive”.

On to `CC[N+](CC)(CC)Cc1ccccc1`, for which the Potency result is “inactive”.

For `CCCCCCCCCOC(C)=O`, the Potency result was “inactive”. Regarding `CCOC(=O)CC(C)O` (stereo not given), the Potency entry is “inactive”. Same read-out and setting: then `O=C(CS)Nc1ccccc1`, with “inactive”.

As to `Cc1cc(=O)oc2cc(O[C@@H]3SC[C@@H](O)[C@H](O)[C@H]3O)ccc12`, the Potency result is “inactive”. Regarding `CC(C)C[C@@H](N)C(=O)O`, the activity, negative = inhibition is 0.917% [at 12.6 µM] (inactive). As for `O=C(O)c1ccccc1Cl`, the Potency result was “inactive”. Take `CCOC(=O)Nc1ccc(NCc2ccc(F)cc2)nc1N`: the Potency result is “inactive”. `O=C(O)Cc1ccccc1Oc1ccc(Cl)cc1Cl`: the Potency entry is “inactive”. Same read-out and setting: then `Cc1ccco1`, with “inactive”; and `Oc1ccc2c(c1)CCC2`, with “inactive”. Take `CCC(CC)(CC(=O)Nc1cccc(/C=C/c2nc(C3CCC3)cs2)c1)C(=O)O`: the Potency entry was “inactive”.

As for `CCOc1nc(F)cc2nc(S(=O)(=O)Nc3c(Cl)cccc3C(=O)OC)nn12`, the Potency result was “inactive”. Still for that read-out and setting: then `Oc1ccc2c(c1)OCO2`, with “inactive”; and `O=C(/C=C/c1ccccc1)OC/C=C/c1ccccc1`, with “inactive”. On the same count and under the same terms, then `CCn1ccnc1CC1COc2ccccc2O1` (stereo not given), with “inactive”.

Consider `C=COCC1CCC(COC=C)CC1` (stereo not given), for which the Potency result was “inactive”.

With `CN(C)C(=O)Nc1ccc(Oc2ccc(Cl)cc2)cc1`, the Potency entry was “inactive”. On to `CC(C)Cc1nccs1`, for which the Potency entry is “inactive”. Turning to `C[C@H](N)C(=O)N[C@@H](C)C(=O)NC1[C@H]2CN(c3nc4c(cc3F)c(=O)c(C(=O)O)cn4-c3ccc(F)cc3F)C[C@@H]12` (stereo not given in full), the Potency result is “inactive”. For `C/C(=C(\CCOP(=O)(O)O)SC(=O)c1ccccc1)N(C=O)Cc1cnc(C)nc1N`, the activity, negative = inhibition was 1.74% [at 5.58 µM] (inactive). Turning to `CN=C(NC#N)NCCSCc1csc(N=C(N)N)n1`, the Potency entry was “inactive”. Still for that read-out and setting: the value for `CC1CCCCC1` was “inactive”; that for `CC(=O)C1CCCCC1=O` (stereo not given) was “inactive”.
